PLK1 PBD block = qHTS for Inhibitors of PLK1-PDB (polo-like kinase 1 - polo-box domain): Primary Screen | AID 720504, 2013 | Serine/threonine-protein kinase PLK1 (Homo sapiens), P53350 | Potency, µM, actives largely listed as inhibitors | actives 2.8% (n = 360,000) | Plk1 PBD binding of FITC phosphopeptide, fluorescence polarization; also: series mostly up to about 57 µM; nearly all actives have a fitted effect of over 65% in size
VDR inh = Inhibitors of the vitamin D receptor (VDR): qHTS | Vitamin D3 receptor (Homo sapiens), P11473 | VDR-SRC2-3 peptide fluorescence polarization, 2 h | Potency, µM, usual class: inhibitors | actives 0.93% (n = 400,000) | AID 504847, 2011
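After 23 nl compound addition and a short centrifugation, plates sat for 2 hours at ambient temperature; polarization of fluorescence then indicated loss of VDR binding to peptide SRC2-3.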
Pin1 inhibitor = qHTS Assay to Find Inhibitors of Pin1; Peptidyl-prolyl cis-trans isomerase NIMA-interacting 1 (Homo sapiens), Q13526; Pin1 FP peptide displacement, HiFluor488, 10 min; Potency, µM (series often up to 115 µM), actives largely listed as inhibitors; actives 0.009% (n = 390,000); AID 504891, 2011; active = well fitted inhibition curve with a large enough effect in the polarisation, with a control signal flat, not every such curve was filed as active; inconclusive = small, poorly fitted or top-dose-only effect, or effect the other way, or a change in a side signal; inactive = no such curve, though single readings can be large or run the other way; the % refers to the polarisation
Target sequence (Q13526 whole entry, looked up): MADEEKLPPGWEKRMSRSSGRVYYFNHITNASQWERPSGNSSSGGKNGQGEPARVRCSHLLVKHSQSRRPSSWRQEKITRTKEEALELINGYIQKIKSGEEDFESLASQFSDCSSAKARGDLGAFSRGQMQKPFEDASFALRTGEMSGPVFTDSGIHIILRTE
Tb PFK inh-1 = qHTS Assay to Find Inhibitors of T. brucei phosphofructokinase; ATP-dependent 6-phosphofructokinase (Trypanosoma brucei brucei), O15648; T. brucei PFK, ADP-Glo luminescence; Potency, µM (top dose mostly 57.5 µM), most hits filed as inhibitors; actives 0.17% (n = 330,000); AID 485367, 2010; also: nearly all actives have a fitted effect of over 60% in size
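1.25 nM PFK with 0.5 mM F6P and 0.1 mM ATP in 0.1 M TEA pH 8.0, 5 mM MgCl2, incubated 45 min at room temperature; ADP measured by ADP-Glo luminescence; compounds titrated up to 57 uM.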
ASM inhibitor = Inhibitors of Secretory Acid Sphingomyelinase (S-ASM): qHTS. Sphingomyelin phosphodiesterase (Homo sapiens), P17405. placental ASM, HMU-PC fluorogenic substrate, 60 min. Potency, µM (series often up to 57.5 µM), actives largely listed as inhibitors. actives 0.006% (n = 340,000). AID 504937, 2011
Target sequence (P17405 47-631 limits assumed): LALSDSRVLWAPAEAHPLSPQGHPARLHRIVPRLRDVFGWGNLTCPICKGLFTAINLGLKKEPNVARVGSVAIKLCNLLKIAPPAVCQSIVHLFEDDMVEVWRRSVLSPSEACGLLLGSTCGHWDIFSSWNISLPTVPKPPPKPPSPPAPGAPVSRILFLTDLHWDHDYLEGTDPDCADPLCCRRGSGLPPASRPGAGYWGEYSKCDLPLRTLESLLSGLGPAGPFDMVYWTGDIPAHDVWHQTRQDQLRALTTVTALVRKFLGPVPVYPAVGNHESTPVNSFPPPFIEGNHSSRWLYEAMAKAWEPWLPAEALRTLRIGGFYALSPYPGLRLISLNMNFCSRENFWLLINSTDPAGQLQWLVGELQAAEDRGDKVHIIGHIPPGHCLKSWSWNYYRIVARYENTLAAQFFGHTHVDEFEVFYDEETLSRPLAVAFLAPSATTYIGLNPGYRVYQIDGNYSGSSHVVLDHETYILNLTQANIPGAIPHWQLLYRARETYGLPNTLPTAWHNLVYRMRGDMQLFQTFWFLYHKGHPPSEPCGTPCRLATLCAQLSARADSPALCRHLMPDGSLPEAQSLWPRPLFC
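Human placenta-derived ASM enzyme was preincubated with compound for 10 minutes at room temperature, then given fluorogenic substrate HMU-PC0 (9 uM final) for 60 minutes at 37 °C; a pH 10 stop preceded fluorescence reading at Ex 386/Em 447 nm.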
TDP1 inh = qHTS Assay for Inhibitors of Tyrosyl-DNA Phosphodiesterase (TDP1); Tyrosyl-DNA phosphodiesterase 1 (Homo sapiens), Q9NUW8; recombinant TDP1, AlphaScreen DNA substrate cleavage; Potency, µM (doses to about 130 µM), hits mostly inhibitors; actives 0.28% (n = 350,000); also: nearly all actives have a fitted effect of over 40% in size
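Tdp1 1 nM final; 15 min RT w/ cpd; substrate 15 nM, 5 min; beads 10 ug/ml, 10 min; AlphaScreen read. Neg ctrl: no enzyme.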
Tb PFK KinaseGlo = Tb PFK orthogonal confirmatory assay using ATP depletion (Kinase-Glo Plus) as an alternative measure of Tb PFK activity: Hit Validation; shares compounds with Tb PFK inh-1; actives 47% (n = 1,100); Potency, µM (doses to about 57.5 µM); AID 504636, 2011; Tb PFK enzyme, ATP depletion, Kinase-Glo Plus luminescence; calls by dose curve; also: nearly all actives have a fitted effect of over 60% in size
Tb PFK inh-2 = Inhibitors of T. brucei phosphofructokinase: Hit Validation | actives 41% (n = 1,100) | purified T. brucei PFK, ADP-Glo luminescence, 45 min | shares compounds with Tb PFK inh-1 | Potency, µM (doses to about 57.5 µM), hits mostly inhibitors | AID 504637, 2011; also: nearly all actives have a fitted effect of over 60% in size
Hits are given with their value; [ ] = dose if it differs, or a comment. Compounds with a hit are over-represented: about 3.1% of the library has one in this group of screens. Unless noted, calls follow the shape of the dose curve; as a rule, active = well fitted curve in the direction sought with a large enough effect; inconclusive = small, poorly fitted or top-dose-only effect, or another doubt; inactive = no such curve, though single readings can be large; an effect the other way counts as inactive or inconclusive.

How did Nc1nn2cc(-c3ccccc3)nc2c2ccccc12 do in these assays?
PLK1 PBD block: inactive; VDR inh: inactive; Pin1 inhibitor: inactive; Tb PFK inh-1: inconclusive; ASM inhibitor: inactive; TDP1 inh: inactive; Tb PFK KinaseGlo: inactive; Tb PFK inh-2: inconclusive

Results for CCN1CCN(C(=S)c2ccc(Br)cc2)CC1 ?
PLK1 PBD block: 8.4µM; VDR inh: inconclusive; Pin1 inhibitor: inactive; Tb PFK inh-1: inconclusive; ASM inhibitor: inactive; TDP1 inh: inactive; Tb PFK KinaseGlo: 11µM; Tb PFK inh-2: 27µM

Results for COc1c(C=C2C(=O)NC(=O)NC2=O)c(CCN(C)C(=O)c2ccccc2)cc2c1OCO2 ?
PLK1 PBD block: 27µM; VDR inh: inconclusive; Pin1 inhibitor: inactive; Tb PFK inh-1: inactive; ASM inhibitor: inactive

What do the screens show for `CCOC(=O)C(O)(c1ccc(NC(=S)NC(=O)c2ccc(Cl)cc2Cl)c(C)c1)C(F)(F)F` (centres undefined)?
PLK1 PBD block: inactive; VDR inh: inactive; Pin1 inhibitor: inactive; Tb PFK inh-1: inactive; ASM inhibitor: inactive; TDP1 inh: inactive

Results for COC(=O)C(O)(c1ccc(NC(=S)NC(=O)c2ccc(Cl)cc2Cl)c(C)c1)C(F)(F)F (centres undefined) ?
PLK1 PBD block: 21µM; VDR inh: inconclusive; Pin1 inhibitor: inactive; Tb PFK inh-1: inactive; ASM inhibitor: inactive; TDP1 inh: inactive

Results for O=[N+]([O-])c1ccc(C2CC(c3ccccc3)=Nc3ccccc3S2)cc1 (centres undefined) ?
PLK1 PBD block: inactive; VDR inh: inconclusive; Pin1 inhibitor: inactive; Tb PFK inh-1: inconclusive; ASM inhibitor: inactive; TDP1 inh: inactive; Tb PFK KinaseGlo: inactive; Tb PFK inh-2: inactive

What do the screens show for `Cc1cc(N(CCCl)CCCl)ccc1C=NNC(=O)c1cccnc1`?
PLK1 PBD block: inactive; VDR inh: inactive; Pin1 inhibitor: inactive; ASM inhibitor: inactive

How did COc1ccc(-n2c(SC)nc3ccccc3c2=O)cc1 do in these assays?
PLK1 PBD block: inactive; VDR inh: inactive; Pin1 inhibitor: inactive; Tb PFK inh-1: inactive; ASM inhibitor: inactive; TDP1 inh: inactive

Results for CC(C)CCOP(=O)(c1ccc(N(C)C)cc1)C(O)c1c(Cl)cccc1Cl (centres undefined) ?
PLK1 PBD block: inactive; VDR inh: inactive; Pin1 inhibitor: inconclusive; Tb PFK inh-1: inactive; ASM inhibitor: inactive

How did CCN1CCN(C(=O)Cc2ccccc2OC)CC1 do in these assays?
PLK1 PBD block: inactive; VDR inh: inactive; Pin1 inhibitor: inactive; Tb PFK inh-1: inactive; ASM inhibitor: inactive; TDP1 inh: inactive

How did N#CSCSC#N do in these assays?
TDP1 inh: inactive

What do the screens show for `CCN(CC)c1ccc(/C=C2\C(=O)NC(=S)N(C)C2=O)o1`?
PLK1 PBD block: inactive; VDR inh: inactive; Pin1 inhibitor: inconclusive; Tb PFK inh-1: inactive; ASM inhibitor: inactive; TDP1 inh: inactive

How did Cc1ccc(C)c(CN2CCC(n3nnc4cc(F)ccc43)CC2)c1 do in these assays?
PLK1 PBD block: inactive; VDR inh: inactive; Pin1 inhibitor: inactive; Tb PFK inh-1: inactive; ASM inhibitor: inactive; TDP1 inh: inactive

What do the screens show for `Cc1nn(Cc2ccccc2)c(C)c1C(=O)NCc1ccccc1`?
PLK1 PBD block: inactive; VDR inh: inactive; Pin1 inhibitor: inactive; Tb PFK inh-1: inactive; ASM inhibitor: inactive; TDP1 inh: inactive

How did COC(=O)C12C/C=C\Cc3ccccc3[C@@H]1CNC2=O (some centres undefined) do in these assays?
VDR inh: inactive; TDP1 inh: inactive

How did O=C1NC(=O)C(=Cc2ccc(Oc3ccc([N+](=O)[O-])cc3)cc2)C(=O)N1 do in these assays?
PLK1 PBD block: 3µM; VDR inh: 32µM; Pin1 inhibitor: inactive; Tb PFK inh-1: inactive; ASM inhibitor: inactive; TDP1 inh: inactive

What do the screens show for `O=C(COc1ccccc1[N+](=O)[O-])N1CCN(CCc2ccccn2)CC1`?
VDR inh: inactive; Pin1 inhibitor: inactive; TDP1 inh: inactive

What do the screens show for `Fc1ccc(C2CC(c3ccco3)=Nc3ccccc3S2)cc1` (centres undefined)?
PLK1 PBD block: inactive; VDR inh: inactive; Pin1 inhibitor: inactive; Tb PFK inh-1: inconclusive; ASM inhibitor: inactive; TDP1 inh: inactive; Tb PFK KinaseGlo: inactive; Tb PFK inh-2: inactive

Results for COc1ccc(CNC(=O)N2CCN(c3cccc(Cl)c3)CC2)cc1OC ?
PLK1 PBD block: inactive; VDR inh: inactive; Pin1 inhibitor: inactive; Tb PFK inh-1: 26.9µM; ASM inhibitor: inactive; TDP1 inh: inactive; Tb PFK KinaseGlo: 12µM; Tb PFK inh-2: 23.9µM

What do the screens show for `CO[C@@H](C)[C@](O)(C(=O)OCC1=CCN2CC[C@@H](O)[C@H]12)C(C)C`?
VDR inh: inactive; TDP1 inh: inactive[21 µM]

Results for CC1CC2CC(=O)C3CCCN4CCCC2[C@]34C1 (some centres undefined) ?
VDR inh: inactive; TDP1 inh: inactive

What do the screens show for `Cc1ccc(CC2C(=O)N(C)C(=O)N(C)C2=O)s1`?
PLK1 PBD block: 27µM; VDR inh: inconclusive; Pin1 inhibitor: inactive; Tb PFK inh-1: inactive; ASM inhibitor: inactive; TDP1 inh: inactive

How did CCOC(=O)[C@]12Cc3cc(C)ccc3[C@H]1N(C1CCCCC1)C(=O)c1cc(OC)ccc12 do in these assays?
PLK1 PBD block: 2.4µM

Results for O=C(Nc1cnn(Cc2ccc(Cl)c(Cl)c2)c1)C12CC3CC(CC(C3)C1)C2 ?
PLK1 PBD block: inactive; VDR inh: inactive; Pin1 inhibitor: inactive; Tb PFK inh-1: inconclusive; ASM inhibitor: inactive; TDP1 inh: inactive; Tb PFK KinaseGlo: inconclusive; Tb PFK inh-2: inconclusive

Results for C[C@H](CCC(=O)O)[C@H]1CC[C@@H]2[C@H]3[C@@H](CC[C@@]21C)[C@]1(C)CC[C@H](O)C[C@@H]1C[C@@H]3O ?
VDR inh: inactive; TDP1 inh: inactive

What do the screens show for `Cc1ccc(/C=C2/NC(=O)N(c3ccccc3)C2=O)o1`?
PLK1 PBD block: inactive; VDR inh: inconclusive; Pin1 inhibitor: inconclusive; Tb PFK inh-1: inconclusive; ASM inhibitor: inactive; TDP1 inh: inactive; Tb PFK KinaseGlo: inconclusive; Tb PFK inh-2: inconclusive

What do the screens show for `O=C(CCNc1ccc(Cl)c(C(F)(F)F)c1)c1ccco1`?
PLK1 PBD block: inactive; VDR inh: inactive; Pin1 inhibitor: inactive; Tb PFK inh-1: inconclusive; ASM inhibitor: inactive; TDP1 inh: inactive; Tb PFK KinaseGlo: inconclusive; Tb PFK inh-2: inconclusive

Bioassay records from PubChem BioAssay.
